Only some compounds are listed: those with a hit (about 8% of all), similar ones and a draw of the others.
SARS PLpro yeast – SARS-CoV PLP inhibition in yeast; S. cerevisiae expressing SARS-CoV PLpro, growth rescue; Potency, µM (highest dose often 32.9 µM), for inactives: at the highest dose activity, positive = growth rescue, most hits filed as activators; 0.19% of 330,000 active; AID 485353; calls by dose curve; further: potency means the concentration at half of the fitted maximal effect; 0% is about no effect; nearly all actives have a fitted effect of over 55% in size
MARV entry inh – blocks Marburg virus binding to or entry into cells | Marburg virus pseudotyped entry inhibition, cell reporter | Potency, µM (highest dose often 37.8 µM), inactives show top-dose activity change, negative = inhibition, actives largely listed as inhibitors | 1.8% of 300,000 active; calls by dose curve; tested in HEK293 cells; further: potency means the concentration at half of the fitted maximal effect; on the % scale 0 is the no-effect control and ±100 the full control effect
FMDV inh – blocks foot and mouth disease virus; FMDV antiviral cell-based qHTS; 1.2% of 410,000 active; Potency, µM (series often up to 57.9 µM), inactives show at the top dose activity change, negative = inhibition, actives largely listed as inhibitors; calls by dose curve; tested in HEK293T cells; further: read-out not given here; potency means the concentration at half of the fitted maximal effect; on the % scale 0 is the no-effect control and ±100 the full control effect; nearly all actives have a fitted effect of over 45% in size
LASV entry inh – Lassa virus entry inhibition; Lassa virus pseudotype entry inhibition, cell reporter; Potency, µM (top dose mostly 37.9 µM), inactives show top-dose activity change, negative = inhibition, actives largely listed as inhibitors; 1.2% of 300,000 active; AID 540256; calls by dose curve; tested in HEK293 cells; further: potency means the concentration at half of the fitted maximal effect; on the % scale 0 is the no-effect control and ±100 the full control effect; nearly all actives have a fitted effect of over 50% in size
HCV inh – inhibitors of hepatitis C virus infection | AID 651820 | 3.4% of 340,000 active | Huh7.5.1 HCVcc-Cre infection, luciferase reporter, 44 h | Potency, µM (doses to about 41.8 µM), without a hit: at the highest dose activity change, negative = inhibition, actives largely listed as inhibitors; active means well fitted inhibition curve with a large enough effect; inconclusive means small, poorly fitted or top-dose-only effect, or another doubt; inactive means no such curve, though single readings can be large or run the other way; further: potency means the concentration at half of the fitted maximal effect; on the % scale 0 is the no-effect control and ±100 the full control effect
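Whole-lifecycle infectious HCVcc-Cre system; cells 1,000/well, compound then virus (~0.5 moi) added 4 h after plating, 44 h culture. Luciferase read 15 sec following 15 min substrate incubation, room temp.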
HCMV inh – human cytomegalovirus inhibition; activity change, negative = inhibition, % at 57.5 µM; 4.5% of 410,000 active; HFF cells, HCMV-luciferase reporter, 72 h; stronger effect = lower value; AID 1259415; in the data active means activity change below about -60%; inconclusive means no clear call, values can overlap the other calls; inactive means above about -39%; further: on the % scale 0 is the no-effect control and ±100 the full control effect
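Steps: HFFs plated, 16 h 37C; compounds added; HCMV-luciferase added to MOI 1 PFU/cell; 72 h 37C; OneGlo reagent, 5 min room temperature; luminescence read, normalized to controls.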
* marks the source's active call; other numbers are inactive results; [ ] = remark or other dose.

For CCN(CC)CCCC(C)NC(=O)c1c(NC(=O)c2ccccc2)sc2c1CCCC2 (stereo not given) the results were SARS PLpro yeast 2%, FMDV inh 10%, HCV inh 10µM* and HCMV inh -27.
O=C(O)Cc1csc(-c2ccccc2)n1 was read as SARS PLpro yeast -1%, MARV entry inh -7%[46.1 µM], FMDV inh 17%, LASV entry inh 9%[46.1 µM], HCV inh -8% and HCMV inh -63*.
Cc1cc(Nc2cccc(C(F)(F)F)c2)nc2ccc(NC(=O)c3cncc(Br)c3)cc12 was read as FMDV inh 32µM*, LASV entry inh -19%[46.1 µM] and HCMV inh inconclusive.
For CC(=O)O[C@@H]1C(CO[Si](C)(C)C(C)(C)C)=C(Br)C(=O)[C@@H]2O[C@]12C the results were MARV entry inh -10%[14.2 µM].
CCCCCC(=O)N1C[C@@H](O)[C@H](n2cc(-c3ccc(F)cc3)nn2)C[C@H]1c1ccc(C)cc1 was read as LASV entry inh 9%[46.1 µM].
Screening O=C1c2ccccc2C(=O)c2c1cccc2N1CCCC1 returned SARS PLpro yeast -47%, MARV entry inh inconclusive, FMDV inh -25%, LASV entry inh 13%, HCV inh inconclusive and HCMV inh 5.
For NC(=O)C1CCN(CC(=O)Nc2cccc(C(=O)Nc3cccc(C(F)(F)F)c3)c2)CC1 the results were SARS PLpro yeast -1%, MARV entry inh -25%[46.1 µM], FMDV inh inconclusive, LASV entry inh -13%, HCV inh -8% and HCMV inh -33.
C(=N\Nc1ccc2nncn2n1)/c1ccccn1 was read as SARS PLpro yeast -1%, MARV entry inh inconclusive, FMDV inh -7%, LASV entry inh inconclusive, HCV inh -69% and HCMV inh -87*.
CCc1nc2ccc(C(=O)Nc3ccc(OC)c(OC)c3)cn2c1N(C)Cc1cccs1 was read as FMDV inh -6% and HCMV inh -79*.
For COc1ccc2c(c1)sc(=NC(=O)CS(=O)(=O)c1ccc(F)cc1)n2C the results were SARS PLpro yeast 0%, MARV entry inh inconclusive, FMDV inh -18%, LASV entry inh -5%, HCV inh inconclusive and HCMV inh -73*.
For O=C(N/N=C/c1cccs1)[C@H]1C[C@@H]1c1ccccc1 the results were SARS PLpro yeast 13%, MARV entry inh 19%, FMDV inh -1%, LASV entry inh -14%, HCV inh -1% and HCMV inh inconclusive.
Screening COc1ccc(NC(=O)C2CC(=O)N(CCc3ccc(Cl)cc3)C2)cc1 (stereo not given) returned SARS PLpro yeast 14%, MARV entry inh -12%, FMDV inh -3%, LASV entry inh inconclusive, HCV inh -17% and HCMV inh -86*.
C=CCn1c(O)c(N=NC(=S)Nc2ccccc2F)c2cc(S(=O)(=O)N3CCOCC3)ccc21 was read as SARS PLpro yeast 2%, MARV entry inh inconclusive, FMDV inh -23%, LASV entry inh inconclusive, HCV inh inconclusive and HCMV inh -70*.
Screening COc1cccc(-c2nc(-c3ccccn3)no2)c1 returned SARS PLpro yeast inconclusive, MARV entry inh 2.3µM*, FMDV inh 20µM*, LASV entry inh 1.5µM*, HCV inh inconclusive and HCMV inh -61*.
For CC1(c2nnc(-c3ccncc3)o2)CC(c2ccccc2)=NO1 (stereo not given) the results were FMDV inh -16%, HCV inh -8%[8.37 µM] and HCMV inh inconclusive.
For CCn1cc(S(=O)(=O)NC(C)c2cc(OC)ccc2OC)cn1 (stereo not given) the results were SARS PLpro yeast 4%, MARV entry inh -15%[46.1 µM], FMDV inh -1%, LASV entry inh inconclusive, HCV inh 1% and HCMV inh -31.

Compound activity: PubChem, National Center for Advancing Translational Sciences (NCATS)
